PLK1 kinase inh: PLK1 (human) kinase inhibition; P53350; recombinant PLK1 kinase, TR-FRET peptide phosphorylation; inhibition, % at 10 µM; hit rate 0.53% among 97,000; AID 619;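 active = inhibition of 50% or more in the single-concentration screen; inactive = inhibition below 50%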;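 also: 0% = DMSO max control and 100% = H-89 dihydrochloride min control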
PTPN22 act: increases human PTPN22 phosphatase activity; activation, % at 2 µM; Q9Y2R2; hit rate 0.11% among 96,000; recombinant LYP, DiFMUP fluorescence; 0 = plate median, 100 = signal doubled;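 active = activation at 2 µM above a set limit, the mean plus 5 SD, cut at about 37% in these data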
Target sequence (Q9Y2R2 whole entry, looked up): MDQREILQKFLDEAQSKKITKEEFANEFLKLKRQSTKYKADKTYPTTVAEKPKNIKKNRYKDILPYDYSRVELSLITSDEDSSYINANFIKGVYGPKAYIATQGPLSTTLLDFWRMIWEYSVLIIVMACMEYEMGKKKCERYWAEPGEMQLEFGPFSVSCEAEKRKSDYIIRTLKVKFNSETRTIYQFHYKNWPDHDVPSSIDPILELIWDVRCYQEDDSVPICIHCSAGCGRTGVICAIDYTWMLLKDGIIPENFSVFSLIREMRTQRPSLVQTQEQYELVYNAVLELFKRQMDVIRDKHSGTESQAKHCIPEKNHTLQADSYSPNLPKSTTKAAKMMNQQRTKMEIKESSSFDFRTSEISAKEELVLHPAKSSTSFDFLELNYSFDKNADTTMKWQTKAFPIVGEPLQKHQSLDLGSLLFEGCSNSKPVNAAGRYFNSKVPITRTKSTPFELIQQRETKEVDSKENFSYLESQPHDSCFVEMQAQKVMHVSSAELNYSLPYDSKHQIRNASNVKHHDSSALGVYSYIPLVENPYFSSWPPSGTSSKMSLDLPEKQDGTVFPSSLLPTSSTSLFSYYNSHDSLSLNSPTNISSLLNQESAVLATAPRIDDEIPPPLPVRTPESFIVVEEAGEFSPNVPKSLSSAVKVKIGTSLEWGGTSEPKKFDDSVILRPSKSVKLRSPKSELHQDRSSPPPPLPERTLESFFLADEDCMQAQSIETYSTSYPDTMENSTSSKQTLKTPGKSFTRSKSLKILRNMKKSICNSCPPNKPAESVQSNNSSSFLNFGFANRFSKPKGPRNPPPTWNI
LYP inh 2: LYP (human) phosphatase inhibition; Q9Y2R2; recombinant LYP catalytic domain, DiFMUP fluorescence; inhibition, % at 2 µM; hit rate 0.21% among 96,000; AID 640;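 active = inhibition at 2 µM at or above a set limit, the screen mean plus 3 SD, cut at about 24% in these data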;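 also: 0% = DMSO with enzyme and 100% = enzyme fully blocked by orthovanadate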
FAK blocker: FAK (human) kinase inhibition; Q05397; biochemical FAK kinase activity assay; inhibition, %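 (tested at 7 µM)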; hit rate 0.84% among 97,000; in the data active = inhibition above about 19%;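 also: 0% = DMSO and 100% = reference compound high control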
EphB4 ephrin blk: antagonists of human EphB4-ephrin-B2 interaction | EphB4 LBD / TNYL-RAW-Alexa532 peptide, fluorescence polarization | P54760 | inhibition, % at 7 µM | hit rate 0.15% among 97,000;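 active = inhibition above the screen-wide mean inhibition plus 3 SD, cut at about 15% in these data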;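 also: 0% = DMSO wells and 100% = excess unlabeled TNYL-RAW peptide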
PLK1 PBD inh: Plk1 (human) PBD binding inhibition; P53350; hit rate 0.13% among 97,000; Plk1 PBD phosphopeptide binding, fluorescence polarization; AID 693; inhibition, %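 (tested at about 20 µM)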; in the data active = inhibition above about 34%, passing the limit was not always enough
The depositor's hits bear a star; [ ] = dose if it differs, or a comment. In the library only some 1.7% were active in any assay of this set; here they are far more common.

`Cc1sc2nc(CN(C(=O)NC3CCCCC3)C3CCCC3)[nH]c(=O)c2c1C` gave PLK1 kinase inh -13.0, PTPN22 act 2.5, LYP inh 2 -2.0, FAK blocker 0.4, EphB4 ephrin blk -2.5 and PLK1 PBD inh -21.0.
`O=[N+]([O-])c1ccc(N2CCN(CCO)CC2)cc1Sc1nc2ccccc2[nH]1` gave PLK1 kinase inh -8.3, PTPN22 act 1.6, LYP inh 2 3.5, FAK blocker -1.2, EphB4 ephrin blk -5.9 and PLK1 PBD inh 2.8.
CCN(CC)S(=O)(=O)c1ccc(NC2c3ccccc3C(=O)N2Cc2ccc3c(c2)OCO3)cc1 (centres undefined) was read as PLK1 kinase inh 66.2*, FAK blocker 5.2, EphB4 ephrin blk -1.6 and PLK1 PBD inh 8.5.
CCCCCOC(=O)CSc1nnc(-c2ccccc2)c(=O)[nH]1 was read as PLK1 kinase inh -13.8, PTPN22 act -0.8, LYP inh 2 -0.8, FAK blocker -3.4, EphB4 ephrin blk -2.8 and PLK1 PBD inh -25.6.
O=C(Nc1cccc(O)c1)c1cnn2cccnc12 was read as PLK1 kinase inh 57.4*, PTPN22 act 7.2, LYP inh 2 -4.8, FAK blocker 3.4, EphB4 ephrin blk -3.5 and PLK1 PBD inh -5.9.
Screening O=c1c2cn[nH]c2[nH]c(=S)n1-c1ccccc1F returned PLK1 kinase inh 9.4, PTPN22 act -3.5, LYP inh 2 0.9, FAK blocker -1.0, EphB4 ephrin blk -8.9 and PLK1 PBD inh -7.6.
`CCn1c(SCC(=O)N2CCc3ccccc32)nnc1-c1ccco1` gave PLK1 kinase inh -3.4, PTPN22 act -3.4, LYP inh 2 0.9, FAK blocker -4.1, EphB4 ephrin blk 0.6 and PLK1 PBD inh -1.4.
Screening O=C(NC1CC2CCCC(C1)N2C(=O)Nc1ccccc1)c1ccncc1 (centres undefined) returned PLK1 kinase inh -10.9, PTPN22 act -5.4, LYP inh 2 7.7, FAK blocker -1.1, EphB4 ephrin blk -5.7 and PLK1 PBD inh 7.5.
Screening CCn1c(SCc2nc3sc(C(=O)O)c(C)c3c(=O)[nH]2)nc2ccccc21 returned PLK1 kinase inh 56.2*, PTPN22 act 5.2, LYP inh 2 -6.6, FAK blocker -4.9, EphB4 ephrin blk 4.7 and PLK1 PBD inh -45.0.
For CCOC(=O)C1=C(c2ccccc2)N2CCS(=O)(=O)N=C2S1 the results were PLK1 kinase inh -3.7, PTPN22 act -11.3, LYP inh 2 14.9, FAK blocker 1.8, EphB4 ephrin blk 16.1* and PLK1 PBD inh 4.7.
`Cc1[nH]c2ccccc2c1C(=O)CN1CCCCC1CCO` (centres undefined) gave PLK1 kinase inh -0.9, PTPN22 act 7.8, LYP inh 2 -7.2, FAK blocker -3.6, EphB4 ephrin blk 1.8 and PLK1 PBD inh -14.7.
`COc1cc2c(cc1OC)C1=C(C#N)CC/C(=N\S(=O)(=O)c3ccccc3)N1CC2` gave PLK1 kinase inh 61.4*, FAK blocker -5.3, EphB4 ephrin blk -9.4 and PLK1 PBD inh -13.1.
Screening CCN1CC=C2C(C#N)=C(N)C(C#N)(C#N)C(c3cc(Cl)ccc3Cl)C2C1 (centres undefined) returned PLK1 kinase inh 10.4, PTPN22 act -0.3, LYP inh 2 -1.2, FAK blocker 2.7, EphB4 ephrin blk 0.4 and PLK1 PBD inh -64.1.
For Cn1c(CSCc2ccccc2)nnc1SCC(=O)Nc1nccs1 the results were PLK1 kinase inh 56.0*, PTPN22 act 4.7, LYP inh 2 1.6, FAK blocker -3.0, EphB4 ephrin blk -5.6 and PLK1 PBD inh -1.6.
O=S(=O)(Cc1ccccc1)N1CCN(C/C=C/c2ccccc2)CC1 was read as PLK1 kinase inh -14.1, PTPN22 act 0.8, LYP inh 2 -0.2, FAK blocker -0.9, EphB4 ephrin blk -2.2 and PLK1 PBD inh 3.3.
`COc1ccc(NC(=O)CSc2nnc(-c3ccccc3C)n2N)cc1` gave PLK1 kinase inh -8.2, PTPN22 act 15.4, LYP inh 2 -18.7, FAK blocker -1.0, EphB4 ephrin blk -0.5 and PLK1 PBD inh 17.5.
For Cc1ccc2nc(N/N=C/c3ccccc3C#N)nc(-c3ccccc3)c2c1 the results were PLK1 kinase inh -5.6, PTPN22 act -4.9, LYP inh 2 6.8, FAK blocker 6.1, EphB4 ephrin blk -0.7 and PLK1 PBD inh 0.5.
For CC(C)c1ccc(Nc2cnn(C34CC5CC(CC(CC(=O)O)(C5)C3)C4)c(=O)c2Cl)cc1 the results were PLK1 kinase inh -2.8, PTPN22 act -0.7, LYP inh 2 -3.2, FAK blocker 0.5, EphB4 ephrin blk 5.7 and PLK1 PBD inh -9.0.
CN(c1ccc(Cl)cc1)c1cc(=O)n(C)c2ccccc12 was read as PLK1 kinase inh -11.8, PTPN22 act -3.4, LYP inh 2 2.0, FAK blocker 6.0, EphB4 ephrin blk 120.3*[fluorescence artefact?] and PLK1 PBD inh 0.3.
`COc1ccccc1N1CCN(CC(=O)NCC2CCCO2)CC1` (centres undefined) gave PLK1 kinase inh -7.2, PTPN22 act 9.7, LYP inh 2 -10.3, FAK blocker 1.1, EphB4 ephrin blk -8.9 and PLK1 PBD inh -13.7.
For CC(=O)C1=C(C)Nc2ncnn2C1c1cccc(OCc2ccccc2)c1 (centres undefined) the results were PLK1 kinase inh 50.7*, PTPN22 act 3.9, LYP inh 2 -5.7, FAK blocker -2.7, EphB4 ephrin blk -5.4 and PLK1 PBD inh -7.8.
For On1c2c(c3c4nonc4ccc31)CCCC2 the results were PLK1 kinase inh 50.9*, PTPN22 act 1.1, LYP inh 2 -1.2, FAK blocker 1.4, EphB4 ephrin blk -1.6 and PLK1 PBD inh 5.8.
`CC(C)(C)NC(=O)C1CCCN(S(=O)(=O)c2cccc3cccnc23)C1` (centres undefined) gave PLK1 kinase inh 61.7*, FAK blocker 2.5, EphB4 ephrin blk 0.5 and PLK1 PBD inh -38.2.
`CC(C)(C)OC(=O)NC(CCCCNC=O)C(=O)O` (centres undefined) gave PLK1 kinase inh -8.8, PTPN22 act 7.4, LYP inh 2 -8.3, FAK blocker -1.3, EphB4 ephrin blk -12.7 and PLK1 PBD inh -6.0.
Screening COc1ccc(F)cc1S(=O)(=O)NC1CCCC1 returned PLK1 kinase inh -9.2, PTPN22 act 11.8, LYP inh 2 -10.7, FAK blocker 1.3, EphB4 ephrin blk -1.2 and PLK1 PBD inh 10.8.
For O=C(CCCC(=O)N(CC(=O)NC1CCCC1)Cc1ccc2c(c1)OCO2)Nc1ccccn1 the results were PLK1 kinase inh -9.6, PTPN22 act 7.2, LYP inh 2 -9.9, FAK blocker 1.3, EphB4 ephrin blk 1.8 and PLK1 PBD inh -10.5.
Screening Cc1ccc(N2C(=O)C(O)(C(F)(F)F)C3=C2CC(C)(C)CC3=O)cc1C (centres undefined) returned PLK1 kinase inh -6.6, PTPN22 act -4.6, LYP inh 2 8.2, FAK blocker -5.3, EphB4 ephrin blk 16.5* and PLK1 PBD inh 3.2.

Source: PubChem (several laboratories)
